Measured values: PubChem BioAssay (NCATS)
Inconclusive results are not listed. Activity calls are given as the source filed them. The call rests on the fitted dose curve; in most records, active means well fitted inhibition curve with a large enough effect; inconclusive means small, poorly fitted or top-dose-only effect; inactive means flat fitted curve, though single readings scatter.

Key:
TAB109 = assay: qHTS profiling for inhibitors of Plasmodium falciparum proliferation (AID 504749);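 further: 0% = DMSO vehicle and full inhibition = artemisinin control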; settings: P. falciparum in erythrocytes, SYBR Green DNA, 72 h; series mostly up to 28.7 µM
How it was run: (§1)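 P. falciparum-infected erythrocytes (0.3% parasitemia, 2.5% hematocrit) incubated with compound 72 h at 37 C, 5% CO2. Parasite DNA detected by SYBR Green after lysis, overnight at room temperature; normalised to 0.29 uM artemisinin and DMSO.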

TAB113 = assay: as above; settings: P. falciparum in erythrocytes, SYBR Green DNA, 72 h; series mostly up to 28.7 µM
How it was run: as §1

TAB165 = assay: as above; settings: P. falciparum in erythrocytes, SYBR Green DNA, 72 h; series mostly up to 28.7 µM
How it was run: as §1

W2 = assay: as above; settings: P. falciparum in erythrocytes, SYBR Green DNA, 72 h; series mostly up to 28.7 µM
How it was run: as §1

CRL-7250 = normal cell line; assay: Cytotoxic Profiling of Annotated Libraries Using Quantitative High-Throughput Screening (AID 1296008); settings: Five cell lines viability, CellTiter-Glo ATP luminescence, 48-72 h; active compounds read low; on max response: on the % scale 0 is the no-effect control and ±100 the full control effect
How it was run: (§2)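 Cells exposed to compounds for 48 or 72 hr at 37 degrees Celsius. Viability read as ATP-coupled luminescence with CellTiter-Glo after 10 min at room temperature.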

HEK293 = assay: as above; settings: Five cell lines viability, CellTiter-Glo ATP luminescence, 48-72 h; active compounds read low
How it was run: as §2

HaCat [1] = assay: as above; settings: Five cell lines viability, CellTiter-Glo ATP luminescence, 48-72 h; active compounds read low
How it was run: as §2

KB-3-1 = assay: as above; settings: Five cell lines viability, CellTiter-Glo ATP luminescence, 48-72 h, active compounds read low
How it was run: as §2

NIH3T3 = assay: as above; settings: Five cell lines viability, CellTiter-Glo ATP luminescence, 48-72 h; active compounds read low
How it was run: as §2

HACAT [2] = assay: qHTS assay to identify novel small-molecules to repurpose for Merkel cell carcinoma treatment (AID 1296009); settings: MCC and control cell lines, CellTiter-Glo viability, 72 h; at 44.8 µM (top of the series) unless noted
How it was run: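 Cells were treated for 72 hr at 37 degree celsius with compounds in 8- or 11-point dose response. Viability was read by CellTiter-Glo luminescence, normalized to no-cell (cytotoxicity) and DMSO controls.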
Further: nearly all actives have a fitted effect of over 60% in size.

Cc1c(NC(C)C)c(=O)n(-c2ccccc2)n1C
inactive: Potency (TAB109) | Potency (TAB113) | Potency (TAB165) | Potency (W2) | outcome (CRL-7250) | max response (HEK293) -10.6% | outcome (HaCat [1]) | max response (KB-3-1) 6.84% | outcome (NIH3T3) | outcome (HACAT [2])

O=C(O)COC(=O)Cc1ccccc1Nc1c(Cl)cccc1Cl
inactive: Potency (TAB109) | Potency (TAB113) | Potency (TAB165) | Potency (W2) | outcome (CRL-7250) | max response (HEK293) -1.3% | outcome (HaCat [1]) | max response (KB-3-1) 5.03% | max response (NIH3T3) 1.68% | outcome (HACAT [2])

Cc1c(C(=O)NCCO)[n+](=O)c2ccccc2n1[O-]
inactive: Potency (TAB109) | Potency (TAB113) | Potency (TAB165) | Potency (W2) | outcome (CRL-7250) | max response (HEK293) 0.33% | outcome (HaCat [1]) | max response (KB-3-1) -16.8% | outcome (NIH3T3) | outcome (HACAT [2])

Cc1ccc(C(C)C)c(O)c1
inactive: Potency (TAB109) | Potency (TAB113) | Potency (TAB165) | Potency (W2) | outcome (CRL-7250) | max response (HEK293) 3.73% | outcome (HaCat [1]) | max response (KB-3-1) 18.3% | max response (NIH3T3) 0.329% | outcome (HACAT [2])

O=C(/C=C/c1ccccc1)OCc1ccccc1
inactive: Potency (TAB109) | Potency (TAB113) | Potency (TAB165) | Potency (W2) | max response (CRL-7250) 1.75% | max response (HEK293) -4.12% | outcome (HaCat [1]) | max response (KB-3-1) 21.2% | max response (NIH3T3) -4.12% | outcome (HACAT [2])

CC(=O)Nc1ccccc1
inactive: Potency (TAB109) | Potency (TAB113) | Potency (TAB165) | Potency (W2) | max response (CRL-7250) 2.87% | max response (HEK293) -7.78% | outcome (HaCat [1]) | max response (KB-3-1) 12.7% | outcome (NIH3T3) | outcome (HACAT [2])

NS(=O)(=O)c1ccc(C(=O)O)cc1
inactive: Potency (TAB109) | Potency (TAB113) | Potency (TAB165) | Potency (W2) | max response (CRL-7250) -10.9% | max response (HEK293) -0.608% | outcome (HaCat [1]) | max response (KB-3-1) 9.5% | max response (NIH3T3) 1.17% | outcome (HACAT [2])

O=C(NCN1CCOCC1)c1cnccn1
inactive: Potency (TAB109) | Potency (TAB113) | Potency (TAB165) | Potency (W2) | max response (CRL-7250) 3.76% | max response (HEK293) 3.79% | outcome (HaCat [1]) | max response (KB-3-1) -13.5% | max response (NIH3T3) -0.98% | outcome (HACAT [2])

COc1nccnc1NS(=O)(=O)c1ccc(N)cc1
inactive: Potency (TAB109) | Potency (TAB113) | Potency (TAB165) | Potency (W2) | max response (CRL-7250) 3.15% | max response (HEK293) 4.9% | outcome (HaCat [1]) | max response (KB-3-1) -12% | outcome (NIH3T3) | outcome (HACAT [2])

COc1ccc(C(=O)N2CCN(CC(=O)N3CCOCC3)CC2)cc1
inactive: Potency (TAB109) | Potency (TAB113) | Potency (TAB165) | Potency (W2) | max response (CRL-7250) 3.53% | max response (HEK293) 4.6% | outcome (HaCat [1]) | max response (KB-3-1) 5.06% | outcome (NIH3T3) | outcome (HACAT [2])

O=C(O)Cc1ccc(CCNS(=O)(=O)c2ccc(Cl)cc2)cc1
inactive: Potency (TAB109) | Potency (TAB113) | Potency (TAB165) | Potency (W2) | max response (CRL-7250) 2.04% | max response (HEK293) -7.16% | outcome (HaCat [1]) | max response (KB-3-1) 0.272% | max response (NIH3T3) -0.48% | outcome (HACAT [2])

CC(CSC(=O)c1ccccc1)C(=O)N1C[C@@H](Sc2ccccc2)C[C@H]1C(=O)O (stereo not given in full)
inactive: Potency (TAB109) | Potency (TAB113) | Potency (TAB165) | Potency (W2) | max response (CRL-7250) -5.72% | outcome (HEK293) | outcome (HaCat [1]) | max response (KB-3-1) -11.1% | max response (NIH3T3) -0.681% | outcome (HACAT [2]) inactive [at 17.4 µM]

CCc1nnc(NS(=O)(=O)c2ccc(N)cc2)s1
inactive: Potency (TAB109) | Potency (TAB113) | Potency (TAB165) | Potency (W2) | max response (CRL-7250) 4.08% | max response (HEK293) -0.578% | outcome (HaCat [1]) | max response (KB-3-1) 7.07% | max response (NIH3T3) 3.74% | outcome (HACAT [2])

O=C(c1ccccc1)C(O)c1ccccc1 (stereo not given)
inactive: Potency (TAB109) | Potency (TAB113) | Potency (TAB165) | max response (CRL-7250) -6.36% | max response (HEK293) -4.36% | max response (HaCat [1]) -0.758% | max response (KB-3-1) -15.7% | outcome (NIH3T3)

Cc1cccc(C)c1NC(=O)CC12CCCN1CCC2
inactive: Potency (TAB109) | Potency (TAB113) | Potency (TAB165) | max response (CRL-7250) 2.63% | outcome (HEK293) | max response (HaCat [1]) -12.5% | max response (KB-3-1) -0.628% | max response (NIH3T3) -1.1%

CC[N+](C)(CC)CCOC(=O)C1c2ccccc2Oc2ccccc21
inactive: Potency (TAB109) | Potency (TAB113) | Potency (W2) | outcome (CRL-7250) | max response (HEK293) -9.27% | outcome (HaCat [1]) | max response (KB-3-1) 56.3% | max response (NIH3T3) 2.85% | outcome (HACAT [2])

NNc1nnc(NN)c2ccccc12
inactive: Potency (TAB109) | Potency (TAB113) | Potency (TAB165) | max response (CRL-7250) 4.89% | max response (HEK293) -11.7% | max response (HaCat [1]) 3.01% | max response (KB-3-1) -5.02% | outcome (NIH3T3)

Cc1cc(-n2nc3ccc(Cl)cc3n2)c(O)c(C(C)(C)C)c1
inactive: Potency (W2) | max response (CRL-7250) -3.44% | max response (HEK293) 4.97% | outcome (HaCat [1]) | max response (KB-3-1) 6.34% | max response (NIH3T3) 3.2% | outcome (HACAT [2])
